Data on 40 molecules can be found in ChEMBL document CHEMBL1157539, “Thousands of chemical starting points for antimalarial lead identification” (Nature, 2010).

Molecules are shown by their SMILES.

The subject of the assay is HepG2. As to the kind of experiment: GSK_TCMDC: Percent inhibition of human HepG2 cell line. Test compounds present at 10uM. Type of assay: functional.
Usually Inhibition stands for the share of the control response that was lost under treatment. The molecule `Cc1cc(NC(=O)c2ccc(S(=O)(=O)N(Cc3ccccc3)C(C)C)cc2)no1` returned an Inhibition of 0%.
`CCCCCCn1c(Sc2ccc(C#N)c([N+](=O)[O-])c2)nnc1-c1ccc(Cl)cc1` had an Inhibition of 23%.
In turn, `N=C1NC(c2ccccc2)(c2ccccc2)C(=O)N1CC=Cc1ccccc1.O=C(O)C(F)(F)F` had an Inhibition of 23%.
`CCc1c[nH]c2c(N3CCCS3(=O)=O)cc(C(=O)N[C@@H](Cc3ccccc3)[C@H](O)CNC(C)(C)CCCC(C)C)cc12` yielded an Inhibition of 13%.
The molecule `O=C(NCCc1ccccc1)N(Cc1cccc(-c2ccc(CNC3CCCC3)cc2)c1)C1CCN(Cc2ccccc2)CC1.O=C(O)C(F)(F)F` gave an Inhibition of 36%.
`O=C(NCc1ccccc1)Nc1ccc(-c2cccc(-c3nc4cc(C(F)(F)F)ccc4[nH]3)c2)cc1` registered an Inhibition of 56%.
Take `O=C(Nc1cccc(-c2cccc(-c3nc4cc(C(F)(F)F)ccc4[nH]3)c2)c1)c1cccnc1Cl`: the Inhibition is 56%.
For the molecule `CCCC(CNCc1cccc(SC(F)(F)F)c1)CNc1cc(=O)c2ccccc2[nH]1` (stereo not given), the Inhibition came out at 5%.
For `Cc1cnc(NCC2CCCCC2)nc1N[C@@H](CC(C)C)C(=O)Nc1ccccc1.O=C(O)C(F)(F)F` the value was 12%; for `COc1ccc(-c2ccc(NC(=O)c3ccc(C#N)cc3)cc2)cc1CN1CCC(O)CC1.O=C(O)C(F)(F)F`, 24%; for `Cc1cc(N)c2cc(NC(=O)/C=C/c3ccccc3Cl)ccc2n1`, 81%.
The molecule `CCN(CC)CCN(Cc1ccc(-c2ccc(C(F)(F)F)cc2)cc1)C(=O)Cn1c(CCc2c(F)cccc2F)nc(=O)c2ccccc21.O=C(O)C(O)C(O)C(=O)O` gave an Inhibition of 36%.
As to `CC(C)(CNCc1cc(Cl)cc(Cl)c1)c1nc(-c2ccnc(N)n2)c(-c2ccc(Cl)c(O)c2)[nH]1.Cl`, the Inhibition amounted to 54%.
`Cc1ccccc1C1CCN(C2CCC(NC(=O)c3cc4cc(C(C)C)ccc4[nH]3)CC2)CC1` (stereo not given) registered an Inhibition of 100%.
On to `CCc1c(C)nc2nc(Cc3cccc(F)c3)nn2c1N1CCN(c2ccccn2)CC1`, for which the Inhibition was 0%.
For `COc1ccc(NC(=O)[C@H](CC(C)C)Nc2cc(C)nc(NCCc3cccs3)n2)cc1.O=C(O)C(F)(F)F`, the Inhibition was 5%.
Regarding `Cc1ccc(CN2CCN(Cc3cccc(NC(=O)c4cccs4)c3)CC2)cc1C.O=C(O)C(F)(F)F`, the Inhibition was found to be 41%.
In the case of `CC(C)NC(=O)c1cccc(-c2cccc(OCCN3CCSCC3c3ccccc3)c2)c1` (stereo not given) it was 24%.
On to `O=C(c1ccc([N+](=O)[O-])o1)N1CCC(c2cn(Cc3cccc(F)c3)c3ccccc23)CC1`, for which the Inhibition amounted to 1%.
`COc1cc(C(=O)N2CCC(CCN3CCC4(CC3)CN(S(C)(=O)=O)c3ccccc34)CC2Cc2ccc(Cl)c(Cl)c2)cc(OC)c1OC.Cl` (stereo not given) had an Inhibition of 29%.
For `O=C(Nc1ccc(C(=O)N(Cc2ccc3c(c2)OCO3)C2CCCC2)cc1)c1cccs1` the value was 14%.
Turning to `Cc1cccc2nc(-c3ccc(-c4cccc(CN5CCCCC5)c4)s3)[nH]c12.O=C(O)C(F)(F)F`, the Inhibition was found to be 11%.
On to `Cc1cc(C(=O)Nc2ccc3c(c2)CCN3C2CCN(Cc3cccc(F)c3F)C2)no1` (stereo not given), for which the Inhibition is reported as 0%.
Take `COc1ccc(NC(=O)NC2CCN(CCCOc3cc(C)nc4ccccc34)CC2)cc1OC`: the Inhibition was 3%.
`O=C(NC1CCN(Cc2ccccc2)CC1)c1cc(-c2ccncc2)nc2ccc(Cl)cc12` returned an Inhibition of 17%.
For `CCc1cc(NC2CCN(C)CC2)nc(Nc2cccc(OC)c2)n1` the value was 22%; for `Clc1ccccc1CCNCC1CCN(CC2CCCCC2)CC1.O=C(O)C(F)(F)F`, 45%.
In the case of `CC(C)(C)c1ccc(C(=O)Nc2cccc(Nc3c(C(=O)NCc4cccc(C(F)(F)F)c4)cnc4c(O)cccc34)c2)cc1.O=C(O)C(F)(F)F` it was 40%.
Consider `O=C(NC1CCN(CCCOc2ccnc3cc(Cl)ccc23)C1)c1ccc(Br)cc1` (stereo not given), for which the Inhibition is reported as 21%.
`CC(C)N(Cc1cnc2nc(N)nc(N)c2n1)c1ccc(Cl)c(Cl)c1` yielded an Inhibition of 63%.
`O=C(Nc1cccc(CN2CCN(C(=O)c3cccc(F)c3)CC2)c1)c1cccs1.O=C(O)C(F)(F)F`: the Inhibition is on record as 17%.
In the case of `CN(C)C(CNC(=O)c1cc(-c2ccncc2)c(-c2ccc(NC(=O)Nc3ccccc3)cc2)o1)c1ccccc1.O=C(O)C(F)(F)F` (stereo not given) it was 19%; in that of `N=C(N)NC(=O)Nc1cc(Cl)c(Cl)c(Br)c1`, 16%.
`Cc1cc(O)c2c3c1C(=O)C=C1C3c3c(c(O)cc(O)c3C(=O)C1(C)C)C2=O` (stereo not given) registered an Inhibition of 45%.
The molecule `COc1ccc(-c2cc(C(=O)Nc3ccc(CCCN(C)Cc4ccc(OC)c(OC)c4)cc3)c3ccccc3n2)cc1` returned an Inhibition of 40%.
The molecule `COc1cc(C(=O)NCCCN2CCN(c3cc(Cl)ccc3OC)CC2)ccc1-c1nc2cc(Cl)c(Cl)cc2[nH]1` came in with an Inhibition of 12%.
In turn, `O=C(Nc1cccc(-c2cccc(-c3nc4cc(C(F)(F)F)ccc4[nH]3)c2)c1)c1cccnc1` displayed an Inhibition of 57%.
`COc1ccc2nccc([C@@H](O)CN3CCC(NCc4nc5cc(F)ccc5o4)CC3)c2c1.O=C(O)C(=O)O` returned an Inhibition of 14%.
For `CCN1CCC(N(CCCCCCc2ccc(C(F)(F)F)cc2)C(=O)Cn2c(CCc3cccc(F)c3F)cc(=O)c3ccccc32)CC1.O=C(O)C(O)C(O)C(=O)O` the value was 32%; for `O=C(Nc1ccccc1C(F)(F)F)Nc1nn(Cc2c(F)cccc2Cl)cc1Br`, 0%.
